{"source": "PubChem BioAssay (Tox21)", "note": "Inconclusive results are not listed. Active and inactive are the calls of the source. The call rests on the fitted dose curve. On the % scale 0 is the no-effect control and ±100 the full control effect."}
{"molecular_target": "Acetylcholinesterase (Homo sapiens) (UniProt P22303)", "sequence (P22303 whole entry, looked up)": "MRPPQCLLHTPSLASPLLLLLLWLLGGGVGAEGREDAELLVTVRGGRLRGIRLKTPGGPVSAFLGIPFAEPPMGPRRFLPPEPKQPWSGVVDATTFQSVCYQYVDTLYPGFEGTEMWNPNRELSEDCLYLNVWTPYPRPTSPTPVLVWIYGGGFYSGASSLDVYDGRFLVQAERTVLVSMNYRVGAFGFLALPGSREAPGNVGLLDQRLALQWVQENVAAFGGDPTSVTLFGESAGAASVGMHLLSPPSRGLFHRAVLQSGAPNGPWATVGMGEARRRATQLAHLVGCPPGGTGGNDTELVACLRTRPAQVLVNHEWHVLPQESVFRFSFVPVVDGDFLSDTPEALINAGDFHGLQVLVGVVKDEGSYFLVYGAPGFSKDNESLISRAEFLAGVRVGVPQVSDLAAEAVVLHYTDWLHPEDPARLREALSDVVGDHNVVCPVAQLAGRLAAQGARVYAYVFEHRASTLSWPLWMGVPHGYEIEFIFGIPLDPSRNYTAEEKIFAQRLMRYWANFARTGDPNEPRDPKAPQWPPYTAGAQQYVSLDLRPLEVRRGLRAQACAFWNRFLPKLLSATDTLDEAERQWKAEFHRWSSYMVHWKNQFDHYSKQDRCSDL", "assay": "Acetylcholinesterase (AChE) small molecule antagonists: fluorescence cell-based qHTS assay (AID 1347398); further: nearly all actives have a fitted effect of over 50% in size", "conditions": "SH-SY5Y cells; Potency: AChE activity; outcome: AChE activity; series mostly up to 115 µM; activity change, negative = inhibition: at the top concentration", "procedure,_shortened": "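Thiocholine generated from acetylthiocholine by SH-SY5Y cell AChE is detected with Thiolite Green (Ex/Em 490/520 nm) after 40 min at room temperature, following 30 min compound pretreatment at 37 C.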"}
{"smiles": "CCCC/C=C/CCCCO", "activity change, negative = inhibition": "0.415% (inactive)"}
{"smiles": "CC(C)CC(C)CC(C)CC(C)COC(=O)c1ccccc1C(=O)OCC(C)CC(C)CC(C)CC(C)C", "note": "(stereo not drawn)", "activity change, negative = inhibition": "-13% (inactive)"}
{"smiles": "CC(=O)c1ccccc1O", "activity change, negative = inhibition": "4.14% (inactive)"}
{"smiles": "CC1=CCC2CC1C2(C)C", "note": "(stereo not drawn)", "Potency": "inactive"}
{"smiles": "O=C(O)CN(CCCN(CC(=O)O)CC(=O)O)CC(=O)O", "activity change, negative = inhibition": "3.08% [at 23.8 µM] (inactive)"}
{"smiles": "CCc1oc2ccccc2c1C(=O)c1cc(Br)c(O)c(Br)c1", "activity change, negative = inhibition": "-8.86% [at 53.7 µM] (inactive)"}
{"smiles": "CC(C)(C)CC(C)(C)c1ccc(O)c(-n2nc3ccccc3n2)c1", "Potency": "inactive"}
{"smiles": "O=C(O)CC(C(=O)O)S(=O)(=O)O", "note": "(stereo not drawn)", "activity change, negative = inhibition": "2.74% (inactive)"}
{"smiles": "CN(C)C=O", "Potency": "inactive"}
{"smiles": "CC(Oc1c(Cl)cccc1Cl)C1=NCCN1", "note": "(stereo not drawn)", "activity change, negative = inhibition": "-14.5% [at 53.7 µM] (inactive)"}
{"smiles": "CC(=O)OC(C)c1ccccc1", "note": "(stereo not drawn)", "activity change, negative = inhibition": "6.1% (inactive)"}
{"smiles": "CCCCNC(=O)NS(=O)(=O)c1ccc(N)cc1", "Potency": "inactive"}
{"smiles": "CC(CCC(=O)O)(c1ccc(O)cc1)c1ccc(O)cc1", "Potency": "inactive"}
{"molecular_target": "Acetylcholinesterase (Homo sapiens) (UniProt P22303)", "assay": "Acetylcholinesterase (AChE) small molecule antagonists: enzyme-based qHTS assay with human liver microsomes (AID 1347399); further: nearly all actives have a fitted effect of over 60% in size", "conditions": "Potency: qHTS inhibition; outcome: qHTS inhibition; series mostly up to 115 µM; activity change, negative = inhibition: at the top concentration", "procedure,_shortened": "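Recombinant human AChE (50 mU/mL in the enzyme mix) and human liver microsomes (0.25 mg/mL final) were preincubated with compound and NADPH (0.25 mg/mL final) for 30 min at 37 C. Acetylthiocholine/DTNB was then added; thiocholine was read colorimetrically after 10 min at room temperature.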"}
{"smiles": "CN(C)c1ccc(/C=C/c2ccc([N+](=O)[O-])cc2)cc1", "activity change, negative = inhibition": "1.54% [at 10.5 µM] (inactive)"}
{"smiles": "CC(CC(C)(C)C)CC(C)(C)CC(C)(C)C", "note": "(stereo not drawn)", "activity change, negative = inhibition": "0.479% [at 53 µM] (inactive)"}
{"smiles": "COc1ccc(CCC(C)=O)cc1", "Potency": "inactive"}
{"smiles": "CC1CCCNC1", "note": "(stereo not drawn)", "activity change, negative = inhibition": "2.01% (inactive)"}
{"smiles": "c1ccc(Oc2ccccc2)cc1", "Potency": "inactive"}
{"smiles": "CCCc1c2oc(C(=O)O)cc(=O)c2cc2c(=O)cc(C(=O)O)n(CC)c12", "activity change, negative = inhibition": "-0.973% [at 53 µM] (inactive)"}
{"smiles": "CCCCCCCCCCCCSC#N", "activity change, negative = inhibition": "-2.66% (inactive)"}
{"smiles": "Cc1ccccc1C(OCCN(C)C)c1ccccc1", "note": "(stereo not drawn)", "Potency": "inactive"}
{"smiles": "COC(=O)CCCC(=O)OC", "Potency": "inactive"}
{"smiles": "CC1(C)O[C@@H]2C[C@H]3[C@@H]4CCC5=CC(=O)C=C[C@]5(C)[C@H]4[C@@H](O)C[C@]3(C)[C@]2(C(=O)CO)O1", "activity change, negative = inhibition": "-0.318% [at 53 µM] (inactive)"}
{"smiles": "OCCc1ccccn1", "activity change, negative = inhibition": "-1.39% (inactive)"}
{"smiles": "Cc1cc(C(C)(C)C)c(O)c(C)c1CC1=NCCN1", "activity change, negative = inhibition": "-1.56% [at 53 µM] (inactive)"}
{"smiles": "O=C(O)CCCCCCCC(=O)O", "Potency": "inactive"}
{"smiles": "CCCCCCCCC(CCCCCC)C(=O)O", "note": "(stereo not drawn)", "activity change, negative = inhibition": "-1.07% (inactive)"}
{"smiles": "C/C=C/C(=O)C1=C(C)CCCC1(C)C", "activity change, negative = inhibition": "0% (inactive)"}
{"smiles": "O=C1c2ccccc2C(=O)N1CO", "activity change, negative = inhibition": "0.324% (inactive)"}
{"smiles": "O=C(O)c1cc2ccccc2nc1C(=O)O", "activity change, negative = inhibition": "-0.764% (inactive)"}
{"smiles": "Clc1nc2ccccc2s1", "activity change, negative = inhibition": "-0.65% (inactive)"}
{"smiles": "O=C(OCC1CO1)C1CCCCC1C(=O)OCC1CO1", "note": "(stereo not drawn)", "activity change, negative = inhibition": "-0.669% (inactive)"}
{"smiles": "C=CC(=O)NC(C)C", "activity change, negative = inhibition": "-1.67% (inactive)"}
{"smiles": "SCCOCCOCCS", "activity change, negative = inhibition": "-6.43% (inactive)"}
{"smiles": "CC(C)(C)c1ccc(S)cc1", "activity change, negative = inhibition": "0.709% (inactive)"}
{"smiles": "CCCCCCCCS(=O)(=O)O", "activity change, negative = inhibition": "-0.153% (inactive)"}
{"smiles": "O=c1cc[nH]c(=O)[nH]1", "Potency": "inactive"}
{"smiles": "C=Cc1ccc(OC(C)=O)cc1", "activity change, negative = inhibition": "0.839% (inactive)"}
{"smiles": "O=C(Cl)c1ccc(Cl)cc1Cl", "activity change, negative = inhibition": "-2.33% (inactive)"}
{"smiles": "CC(=O)c1ccc(C)cc1", "activity change, negative = inhibition": "0.309% (inactive)"}
{"smiles": "CCCC/C=C/CCCCO", "activity change, negative = inhibition": "-0.286% (inactive)"}
{"smiles": "CC(C)CC(C)CC(C)CC(C)COC(=O)c1ccccc1C(=O)OCC(C)CC(C)CC(C)CC(C)C", "note": "(stereo not drawn)", "activity change, negative = inhibition": "-2.77% (inactive)"}
{"smiles": "CC(=O)c1ccccc1O", "activity change, negative = inhibition": "-0.548% (inactive)"}
{"smiles": "CC1=CCC2CC1C2(C)C", "note": "(stereo not drawn)", "Potency": "inactive"}
{"smiles": "O=C(O)CN(CCCN(CC(=O)O)CC(=O)O)CC(=O)O", "activity change, negative = inhibition": "1.21% [at 23.6 µM] (inactive)"}
{"smiles": "CCc1oc2ccccc2c1C(=O)c1cc(Br)c(O)c(Br)c1", "activity change, negative = inhibition": "1.61% [at 53 µM] (inactive)"}
{"smiles": "CC(C)(C)CC(C)(C)c1ccc(O)c(-n2nc3ccccc3n2)c1", "Potency": "inactive"}
{"smiles": "O=C(O)CC(C(=O)O)S(=O)(=O)O", "note": "(stereo not drawn)", "activity change, negative = inhibition": "0.153% (inactive)"}
{"smiles": "CN(C)C=O", "Potency": "inactive"}
{"smiles": "CC(Oc1c(Cl)cccc1Cl)C1=NCCN1", "note": "(stereo not drawn)", "activity change, negative = inhibition": "2.02% [at 53 µM] (inactive)"}
{"smiles": "CC(=O)OC(C)c1ccccc1", "note": "(stereo not drawn)", "activity change, negative = inhibition": "-0.204% (inactive)"}
{"smiles": "CCCCNC(=O)NS(=O)(=O)c1ccc(N)cc1", "Potency": "inactive"}
{"smiles": "CC(CCC(=O)O)(c1ccc(O)cc1)c1ccc(O)cc1", "Potency": "inactive"}
